High-throughput results from PubChem.
A selection: hits, their analogues and other compounds. The true share with any hit is near 3.1%.
EP2 modulator = modulates human prostaglandin E2 receptor EP2 signaling; hit rate 0.83% among 260,000; EP2-expressing cells, cAMP HTRF FRET, PGE2 co-stimulation; AID 940; induction, % at 25 µM;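 active means compounds whose cAMP rise, as percent of the full-agonist control response, exceeds 60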;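 further: rat C6 glioma line stably carrying human EP2 under a CMV promoter; the protocol text gives 20 µM as final concentration; 100% = response of wells given 1 µM PGE2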
KCC2 mod = modulators of human KCC2 chloride dependent transport; KCC2 cells, thallium flux FluoZin-2 fluorescence; B-score of Tl+ flux slope (higher = more flux/activation; lower = inhibition) at 10 µM; hit rate 2.2% among 190,000; AID 1456;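 active means thallium flux slope and its plate-corrected score both differing from the plate sample mean at a set confidence after two filtering rounds, in either direction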;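 further: slope of fluorescence scaled to starting intensity during 10 to 20 s after thallium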
EP2 antag = inhibitors of human EP2 prostaglandin E2 receptor | P43116 | C6 glioma cells expressing human EP2, cAMP TR-FRET; cells stimulated with saturating PGE2 | inhibition, % at 25 µM | hit rate 0.52% among 260,000;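 active means percent inhibition above 40 after rounding to a whole number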;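 further: rat C6 glioma host cells with rolipram phosphodiesterase inhibitor present; the protocol text gives 20 µM as final concentration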
S1P3 antagonist = antagonists of human S1P3 receptor; Q99500; CHO S1P3 NFAT-BLA reporter, FRET fluorescence, antagonist mode; inhibition, % at 4.98 µM; hit rate 0.27% among 170,000; AID 485;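 active means inhibition above the plate cutoff, the mean inhibition of test wells on that plate plus 3 SD, cut at about 28% in these data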;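 further: cells challenged with S1P at its EC80 of 0.8 µM; blue over green emission ratio from cleaved BLA substrate after 4 h stimulation; 0% = S1P-stimulated wells and 100% = unstimulated DMSO-only wells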
Target sequence (Q99500 whole entry, looked up): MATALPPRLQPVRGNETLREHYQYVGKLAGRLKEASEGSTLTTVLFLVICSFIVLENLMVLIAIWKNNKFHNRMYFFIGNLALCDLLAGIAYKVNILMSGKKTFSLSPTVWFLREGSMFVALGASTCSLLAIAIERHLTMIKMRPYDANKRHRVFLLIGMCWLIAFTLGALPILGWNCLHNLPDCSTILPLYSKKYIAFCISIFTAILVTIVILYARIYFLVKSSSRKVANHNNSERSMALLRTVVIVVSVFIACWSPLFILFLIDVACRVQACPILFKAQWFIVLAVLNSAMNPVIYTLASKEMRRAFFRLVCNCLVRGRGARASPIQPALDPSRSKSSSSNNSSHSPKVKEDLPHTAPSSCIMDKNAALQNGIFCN
An asterisk follows results filed as active; / = no result given.

SMILES	EP2 modulator	KCC2 mod	EP2 antag	S1P3 antagonist
COc1cccc(C2(NC(=O)CCn3cnc4ccccc43)CCCC2)c1	-35	/	3	/
CC(C)N(C(=O)CSc1ncnc2sc(-c3ccccc3)cc12)C(C)C	-44	7.1*	19	/
CCCCNC(=S)NC(=O)c1ccc([N+](=O)[O-])cc1	-3	21*	11	/
Cc1ccc(-n2c(C3CC3c3ccc(Cl)cc3)n[nH]c2=S)cc1 (configuration not stated)	48	-0.021	3	/
CC(C)c1nnc(SCC(=O)Nc2ccccc2Cl)n1C	-1	/	15	/
CC[C@@H](N)Cn1nnn(-c2ccccc2)c1=O	-56	/	7	/
Cc1ccc(NN2C(=O)C=C(c3ccc(Cl)cc3)C2=O)cc1	-33	/	40*	/
CCOc1cc(C)c(C(C)C)cc1S(=O)(=O)NCc1ccccn1	35	-0.041	0	118*
O=[N+]([O-])c1cccc(-c2csc(N/N=C/c3cccc(O)c3)n2)c1	-60	/	99*	-12
CCN(CC)c1nc(C)nc2c1sc(=S)n2C	58	-1.3	8	-5
CCn1nc(CC(=O)N2CCC(O)(c3ccccn3)CC2)c2ccccc2c1=O	-26	/	/	/
C=CCN(CC=C)C(=S)NC(=O)c1ccc(OC)c(Br)c1	-24	56*	1	/
FC(F)(F)c1cnc(NNC(=S)Nc2ccc(Cl)cc2)c(Cl)c1	-30	30*	3	-9
CCn1cncc1CN(CCCn1ccnc1)Cc1ccc(C)s1	5	/	3	/
S=c1[nH]nc(C2CCCCC2)n1/N=C/c1ccc(Br)s1	63*	1.6	7	/
COc1ccc(C(=O)/C(C#N)=N/Nc2cccc([N+](=O)[O-])c2)cc1	-40	-5*	7	4
CCC(CN1CCN(C)CC1)NC(=O)C1(c2ccc(F)cc2)CC1 (configuration not stated)	-5	/	8	/
COCCN(CCOC)c1ncnc2c1cnn2-c1ccccc1	78*	-0.2	14	16
CC1(C)CC(N(Cc2cnc[nH]2)Cc2ccccc2F)CC(C)(C)N1	-32	/	6	/
COc1ccccc1CN(Cc1nc2ccccc2c(=O)[nH]1)C(=O)Nc1ccc(C)cc1	1	/	16	/
Cc1cc(C)nc(NS(=O)(=O)c2ccc(NC(=O)CSc3nc(-c4ccccc4)c(C#N)c(=O)[nH]3)cc2)n1	62*	-0.67	24	-5
CCOC(=O)CC1Sc2ccccc2NC1=O (configuration not stated)	-4	0.22	-2	/
COCCN(CCOC)c1ncc(Cl)c(C(=O)c2c(C)cc3ccccn23)n1	36	-1.2	2	15
CCN1CCCC1CN(Cc1cc2cc(OC)c(OC)cc2[nH]c1=O)C(=O)Nc1cccc(Cl)c1 (configuration not stated)	-69	/	8	/
O=C(CNC(=O)/C(=C\c1ccccc1)NC(=O)c1ccc(Br)cc1)OCc1ccccc1	2	-5.6*	-2	/
SMILES	EP2 modulator	KCC2 mod	EP2 antag	S1P3 antagonist
Cc1occc1-c1nnc(SCC(=O)NC(C)(C)C)n1Cc1ccco1	-1	/	10	/
COc1c(C)cc(Br)cc1C(=O)Nc1ccc(Cc2ccncc2)cc1	64*	-2.4	11	-3
C[C@@]12CC[C@@H]3[C@H](CCC4=CC(=O)CC[C@]43C)[C@H]1CC[C@H]2C(=O)Cn1cnc2c(=S)nc[nH]c21	11	/	41*	/
CC(=O)N/N=C/c1cc(C(C)C)cc(/C=N/NC(C)=O)c1O	-8	5.7*	10	-14
Cc1cn(C(=O)c2ccccc2)c(=S)n1-c1ccc(Br)cc1	65*	1.1	5	/
O=C(Nc1cccc(NC(=O)c2ccc(Br)o2)n1)c1ccc(Br)o1	-18	1.1	15	/
COc1ccc2c(c1)OC1(CCN(CC(O)c3ccc(Cl)cc3)CC1)CC2O (configuration not stated)	-50	/	11	/
OCCN1CCN(Cc2cc(Cl)c3cccnc3c2O)CC1	10	0.21	-1	/
Cc1cc2nc(CCN(C(=S)NCC(C)C)C3CCCC3)[nH]c2cc1C	-29	-5.6*	17	/
Cc1cc(NC(=O)CSc2nnc3c4c5c(sc4nc(C4CC4)n23)CC(C)CC5)no1 (configuration not stated)	-1	/	13	/
CCOC(=O)/C=C(\C)Sc1cc(O)c2ccccc2c1O	-52	-0.036	69*	0
Cc1n[nH]c(C)c1Cc1c(F)cccc1Cl	87*	-0.26	-2	7
CC(C)[C@H](Cn1nc(-c2ccc(F)c(F)c2)ccc1=O)NC(=O)C1CCC1	-23	/	7	/
S=c1[nH]c2cc(Cl)ccc2s1	-4	24*	10	/
Cc1cccc(Cn2c(SCC(N)=O)nc3c2c(=O)n(C)c(=O)n3C)c1	-11	/	18	/
CC(C)NC(=O)C1CCCN(c2nnc(-n3cccc3)s2)C1 (configuration not stated)	7	0.32	9	-17
